According to PubChem BioAssay (Tox21):
“And” between values parts separate entries of the source, which are not always exact repeats. Equal entries are not always repeated. Results filed as inconclusive are left out. Some compounds were tested as several samples or in several runs, with calls that do not always agree. The source made the active and inactive calls. Calls come from the whole dose curve.

Experiments:
[1] = biological target: Acetylcholinesterase (Homo sapiens) (UniProt P22303); test: Acetylcholinesterase (AChE) small molecule antagonists: colormetric cell-based qHTS assay (AID 1347395); note: nearly all actives have a fitted effect of over 30% in size; note: potency is the fitted concentration of half-maximal effect
Acetylcholinesterase (Homo sapiens), sequence (P22303 whole entry, looked up): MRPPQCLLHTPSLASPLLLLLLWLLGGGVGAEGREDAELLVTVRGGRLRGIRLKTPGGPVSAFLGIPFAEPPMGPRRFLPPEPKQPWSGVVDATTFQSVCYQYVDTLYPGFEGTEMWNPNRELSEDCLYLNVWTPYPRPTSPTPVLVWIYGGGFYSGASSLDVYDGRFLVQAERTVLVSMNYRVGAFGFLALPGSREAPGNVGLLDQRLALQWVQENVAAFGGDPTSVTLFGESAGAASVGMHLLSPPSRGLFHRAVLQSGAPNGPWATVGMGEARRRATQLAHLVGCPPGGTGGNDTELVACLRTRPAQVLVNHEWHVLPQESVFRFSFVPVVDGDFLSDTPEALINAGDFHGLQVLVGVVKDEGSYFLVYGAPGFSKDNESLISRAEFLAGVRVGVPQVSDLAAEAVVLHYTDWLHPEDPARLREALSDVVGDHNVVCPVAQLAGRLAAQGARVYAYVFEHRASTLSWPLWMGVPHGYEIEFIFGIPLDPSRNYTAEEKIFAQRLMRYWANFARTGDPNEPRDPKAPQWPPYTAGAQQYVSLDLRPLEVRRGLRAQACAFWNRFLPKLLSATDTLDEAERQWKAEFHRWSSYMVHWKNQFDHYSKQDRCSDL
Procedure, shortened: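 Colorimetric read-out: DTNB detects thiocholine released when cellular AChE in SH-SY5Y cells hydrolyses acetylthiocholine. Cells attached overnight, received compound for 30 min at 37 C, then substrate mix for 90 min at 37 C.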

[2] = biological target: Acetylcholinesterase (Homo sapiens) (UniProt P22303); test: Acetylcholinesterase (AChE) small molecule antagonists: enzyme-based qHTS assay (AID 1347397); settings: Potency: AChE enzyme activity inhibition; outcome: AChE enzyme activity inhibition; note: nearly all actives have a fitted effect of over 55% in size; note: potency is the fitted concentration of half-maximal effect
Procedure, shortened: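 Recombinant human AChE (50 mU/mL) preincubated with compound 30 min at room temperature; acetylthiocholine plus DTNB then added, and thiocholine formation read colorimetrically after 10 min at room temperature. DMSO served as vehicle control.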

[3] = biological target: Acetylcholinesterase (Homo sapiens) (UniProt P22303); test: Acetylcholinesterase (AChE) small molecule antagonists: fluorescence cell-based qHTS assay (AID 1347398); settings: Potency: AChE activity; outcome: AChE activity; note: nearly all actives have a fitted effect of over 50% in size; note: potency is the fitted concentration of half-maximal effect
Procedure, shortened: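 SH-SY5Y cells (2000/well), attached overnight, incubated with compound 30 min at 37 C. Acetylthiocholine plus Thiolite Green then added for 40 min at room temperature. Thiocholine fluorescence (Ex/Em 490/520 nm) reports cellular AChE activity.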

[4] = biological target: Acetylcholinesterase (Homo sapiens) (UniProt P22303); test: Acetylcholinesterase (AChE) small molecule antagonists: enzyme-based qHTS assay with human liver microsomes (AID 1347399); settings: Potency: qHTS inhibition; outcome: qHTS inhibition; note: nearly all actives have a fitted effect of over 60% in size
Procedure, shortened: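 Recombinant human AChE (50 mU/mL in the enzyme mix) and human liver microsomes (0.25 mg/mL final) were preincubated with compound and NADPH (0.25 mg/mL final) for 30 min at 37 C. Acetylthiocholine/DTNB was then added; thiocholine was read colorimetrically after 10 min at room temperature.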
% is set by controls: 0 for no effect and ±100 for the full control effect.

CC(C)COC(=O)c1ccccc1O
inactive: Potency [1] | Potency [2] | Potency [3] | Potency [4]

CC(=O)OCCN(CCOC(C)=O)c1ccc(N=Nc2ccc([N+](=O)[O-])cc2C#N)cc1
inactive: Potency [1] | Potency [2] | Potency [3] | Potency [4]

O=C1OC(O)C(C(Cl)Cl)=C1Cl (stereo not given)
inactive: Potency [1] | Potency [2] | Potency [3] | Potency [4]

c1ccc2cc(Nc3ccc(Nc4ccc5ccccc5c4)cc3)ccc2c1
inactive: Potency [1] | Potency [2] | Potency [3] | Potency [4]

CCCCCCCCCCCCN1CCCCCC1=O
inactive: Potency [1] | Potency [2] | Potency [3] | Potency [4]

CCCCS
inactive: Potency [1] | Potency [2] | Potency [3] | Potency [4]

CC(C)c1ccc(S(=O)(=O)O)cc1
inactive: Potency [1] | Potency [2] | Potency [3] | Potency [4]

CCCN1C=CN(C)C1
inactive: Potency [1] | Potency [2] | Potency [3] | Potency [4]

CC(C=O)Cc1ccc(C(C)C)cc1 (stereo not given)
inactive: Potency [1] | Potency [2] | Potency [3] | Potency [4]

Nc1ccc2cc3ccccc3cc2c1
inactive: Potency [1] | Potency [2] | Potency [3] | Potency [4]

C[C@@H]1CC[C@@]2(OC1)O[C@H]1C[C@H]3[C@@H]4CC[C@H]5C[C@@H](O)CC[C@]5(C)[C@H]4CC(=O)[C@]3(C)[C@H]1[C@@H]2C
inactive: activity, negative = inhibition [1] -3.52% [at 10.5 µM] | activity change, negative = inhibition [2] -1.66% [at 10.5 µM] | activity change, negative = inhibition [3] -1.2% [at 10.5 µM] | activity change, negative = inhibition [4] -3.36% [at 10.5 µM]

CC(C)OC(=O)c1ccccc1
inactive: Potency [1] | Potency [2] | Potency [3] | Potency [4]

C=CCNCC=C
inactive: Potency [1] | Potency [2] | Potency [3] | Potency [4]

BrC1CCC(Br)C(Br)CCC(Br)C(Br)CCC1Br (stereo not given)
inactive: Potency [1] | Potency [2] | Potency [3] | Potency [4]

OC(CCN1CCCCC1)(c1ccccc1)C1CCCCC1 (stereo not given)
inactive: outcome [1] | outcome [2] | outcome [3] | outcome [4]

CCCc1ccccc1O
inactive: Potency [1] | Potency [2] | Potency [3] | Potency [4]

C=CC(C)CCCC(C)(C)O (stereo not given)
inactive and 25.2 µM (active): Potency [2]
inactive and 22.4 µM (active): Potency [3]
inactive and 28.3 µM (active): Potency [1]
inactive: Potency [4]

COc1ccccc1/C=C/C=O
inactive: Potency [1] | Potency [2] | Potency [3] | Potency [4]

OC12N=C(c3ccccc3)SC1Cc1cc(Cl)ccc12 (stereo not given)
inactive: Potency [1] | Potency [2] | Potency [3] | Potency [4]

CCCCCC[C@@H](CCC)C(=O)O
inactive: Potency [1] | Potency [2] | Potency [3] | Potency [4]

N[C@@H](Cc1c[nH]c2ccccc12)C(=O)O
inactive: Potency [1] | Potency [2] | Potency [3] | Potency [4]

O=C(O)CCCC[P+](c1ccccc1)(c1ccccc1)c1ccccc1
inactive: Potency [1] | Potency [2] | Potency [3] | Potency [4]

C=C(C)C(=O)NCCC[N+](C)(C)C
inactive: Potency [1] | Potency [2] | Potency [3] | Potency [4]

C1COCCO1
inactive: Potency [1] | Potency [2] | Potency [3] | Potency [4]

C=C(C)C1CC=C(C)CC1 (stereo not given)
inactive: Potency [1] | Potency [2] | Potency [3] | Potency [4]

O=C(Nc1ccccc1SSc1ccccc1NC(=O)c1ccccc1)c1ccccc1
inactive: Potency [1] | Potency [2] | Potency [3] | Potency [4]

CCN(Cc1cccnc1)C(=O)c1cccc(Cl)c1[C@]1(C)C(=O)N(Cc2ccc(OC)cc2OC)c2ccc(Cl)cc21
inactive: Potency [1] | Potency [2] | Potency [3] | Potency [4]

CC(=O)Nc1ccn(C2COC(COC(=O)c3ccccc3)O2)c(=O)n1 (stereo not given)
inactive: Potency [1] | Potency [2] | Potency [3] | Potency [4]

Cc1ccc(S(=O)(=O)NC(=O)NN2CCCCCC2)cc1
inactive: Potency [1] | Potency [2] | Potency [3] | Potency [4]

CCN(CC)C(=O)C1CN2CCc3cc(OC)c(OC)cc3C2CC1OC(C)=O (stereo not given)
inactive: Potency [1] | Potency [2] | Potency [3] | Potency [4]

OCC(O)[C@@H](O)[C@H](O)[C@H](O)CO[C@H]1O[C@H](CO)[C@@H](O)[C@H](O)[C@H]1O (stereo not given in full)
inactive: Potency [1] | Potency [2] | Potency [3] | Potency [4]

N[C@@H](CCC(=O)Nc1ccc([N+](=O)[O-])cc1)C(=O)O
inactive: Potency [1] | Potency [2] | Potency [3] | Potency [4]

C=CC/C=C/C
inactive: Potency [1] | Potency [2] | Potency [3] | Potency [4]

CCOC(=O)c1ccc(C)cc1
inactive: Potency [1] | Potency [2] | Potency [3] | Potency [4]

CCCCCCCOC(=O)c1ccc(O)cc1
inactive: Potency [1] | Potency [2] | Potency [3] | Potency [4]

O=C1CCCCC1
inactive: Potency [1] | Potency [2] | Potency [3] | Potency [4]

CN1CCN(N)CC1
inactive: Potency [1] | Potency [2] | Potency [3] | Potency [4]

C[C@@H]1CC(=O)NN=C1c1ccc(NN=C(C#N)C#N)cc1
inactive: Potency [1] | Potency [2] | Potency [3] | Potency [4]

[Cl][In]([Cl])[Cl]
inactive: Potency [1] | Potency [2] | Potency [3] | Potency [4]

Nc1[nH]c(=O)ncc1F
inactive: Potency [1] | Potency [2] | Potency [3] | Potency [4]

CC1Cc2ccccc2N1NC(=O)c1ccc(Cl)c(S(N)(=O)=O)c1 (stereo not given)
inactive: Potency [1] | Potency [2] | Potency [3] | Potency [4]

C/C(=C(/OCCOc1ccc(Cl)cc1)c1ccc(Cl)cc1Cl)n1ccnc1
inactive: Potency [1] | Potency [2] | Potency [3] | Potency [4]

CC[C@]1(O)C[C@H]2CN(CCc3c([nH]c4ccccc34)[C@@](C(=O)OC)(c3cc4c(cc3OC)N(C=O)[C@H]3[C@@](O)(C(=O)OC)[C@H](OC(C)=O)[C@]5(CC)C=CCN6CC[C@]43[C@@H]65)C2)C1
inactive: Potency [1] | Potency [2] | Potency [3] | Potency [4]

CCN(Cc1cccc(S(=O)(=O)O)c1)c1ccccc1
inactive: Potency [1] | Potency [2] | Potency [3] | Potency [4]

C=C[Si](OC(C)=O)(OC(C)=O)OC(C)=O
inactive: Potency [1] | Potency [2] | Potency [3] | Potency [4]

C[C@]12CCC(=O)C=C1CC[C@@H]1[C@@H]2[C@@H](O)C[C@@]2(C)[C@H]1CC[C@]2(O)C(=O)CO
inactive: Potency [1] | Potency [2] | Potency [3] | Potency [4]

C=CC(=O)OCCC#N
inactive: Potency [1] | Potency [2] | Potency [3] | Potency [4]

Nc1nc(F)nc2c1ncn2[C@@H]1O[C@H](CO)[C@@H](O)[C@@H]1O
inactive: Potency [1] | Potency [2] | Potency [3] | Potency [4]

Cc1ccc2c(c1)C(=O)OC2=O
inactive: Potency [1] | Potency [2] | Potency [3] | Potency [4]

Nc1ccn([C@@H]2O[C@H](CO)[C@@H](O)[C@@H]2O)c(=O)n1
inactive: Potency [1] | Potency [2] | Potency [3] | Potency [4]

O=C(O)c1cc2ccccc2nc1C(=O)O
inactive: Potency [1] | Potency [2] | Potency [3] | Potency [4]

CCN(CCO)c1cccc(C)c1
inactive: Potency [1] | Potency [2] | Potency [3] | Potency [4]

CCC(O)OC(O)CC (stereo not given)
inactive: Potency [1] | Potency [2] | Potency [3] | Potency [4]

CO[C@H]1C=CO[C@@]2(C)Oc3c(C)c(O)c4c(O)c(c5c(c4c3C2=O)=NC2(CCN(CC(C)C)CC2)N=5)NC(=O)/C(C)=C\C=C/[C@H](C)[C@H](O)[C@@H](C)[C@@H](O)[C@@H](C)[C@H](OC(C)=O)[C@@H]1C
inactive: Potency [1] | Potency [2] | Potency [3] | Potency [4]

NCCS(=O)(=O)O
inactive: Potency [1] | Potency [2] | Potency [3] | Potency [4]

COc1cc(S(N)(=O)=O)cc(C(=O)O)c1OC
inactive: Potency [1] | Potency [2] | Potency [3] | Potency [4]

Cc1cc(C)c(O)c(C)c1
inactive: Potency [1] | Potency [2] | Potency [3] | Potency [4]

NC(=O)CC[C@@H]1NC(=O)[C@H](Cc2ccccc2)NC(=O)[C@H](Cc2ccc(O)cc2)NC(=O)CCSSC[C@@H](C(=O)N2CCC[C@H]2C(=O)N[C@@H](CCCN=C(N)N)C(=O)NCC(N)=O)NC(=O)[C@H](CC(N)=O)NC1=O
inactive: Potency [1] | Potency [2] | Potency [3] | Potency [4]

CC(C)Oc1ccc2c(=O)c(-c3ccccc3)coc2c1
inactive: Potency [1] | Potency [2] | Potency [3] | Potency [4]

CCCCCCCCC(=O)OCC
inactive: Potency [1] | Potency [2] | Potency [3] | Potency [4]
